Source: PubChem BioAssay (National Center for Advancing Translational Sciences (NCATS))
Sampled rows, rich in hits. Any-hit rate of the full collection: about 8%.
SW480 rerep: DNA re-replication induction in SW480 cells; SW480 DNA re-replication, Hoechst DNA content imaging, 48 h; Potency, µM (titrated, usually from 46.1 µM), without a hit: at the top dose re-replication activation, actives largely listed as activators; 1.8% of 340,000 active; note: % of control where 0% means no effect; nearly all actives have a fitted effect of over 55% in size
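First, 250 cells per well were seeded. Next, compound or vehicle (23 nL) was pinned in, plates sat 48 hr at 37 C. Finally Hoechst was added for 40 min before fluorescence scanning.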
HT1080NT lethal: kills 2HG-producing HT-1080-NT fibrosarcoma cells | 1.6% of 360,000 active | HT-1080-NT fibrosarcoma viability, CellTiter-Glo ATP luminescence, 48 h | Potency, µM (titrated, usually from 46.1 µM), for inactives: at the top dose activity, negative = less viability, hits mostly cytotoxic;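 note: NT is the 2HG producing partner of a matched IDH1 knockdown line; 0% = DMSO-treated cells and -100% = media-only wells without cells; nearly all actives have a fitted effect of over 55% in size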
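HT-1080-NT; 750 cells/well; 5% FBS RPMI; 48 h compound, 37 degrees C; CellTiter-Glo luminescence; curve fitting and curve-class assignment.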
HT1080 IDH1KD tx: toxicity to HT-1080 IDH1 knockdown cells (counter line). HT-1080 IDH1 knockdown viability, ATP luminescence, 48 h. Potency, µM (doses to about 46.1 µM), without a hit: top-dose activity, negative = toxicity, actives largely listed as cytotoxic. 2% of 360,000 active. AID 686971;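 note: 0% = DMSO wells and -100% = cell-free medium wells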
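HT-1080-IDH1KD cells (IDH1 knocked down), 750/well in RPMI with 5% FBS, treated with compound 48 h at 37 degrees C. Viability by CellTiter-Glo luminescence, normalised to DMSO and no-cell wells; concentration-response curves classed.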
MCF10A rerep: induces DNA re-replication in MCF 10a normal breast cells | MCF 10A DNA re-replication, Hoechst nuclear intensity, 48 h | Potency, µM (titrated, usually from 46.1 µM), for inactives: top-dose activity, positive = re-replication, most hits filed as activators | 2.9% of 350,000 active; note: % of control where 0% means no effect; nearly all actives have a fitted effect of over 50% in size
KB-3-1 tox: KB-3-1 parental cell cytotoxicity; KB-3-1 viability, CellTiter-Glo ATP luminescence, 72 h; Potency, µM (doses to about 46.1 µM), actives largely listed as cytotoxic; 1.4% of 400,000 active; AID 1347075; note: % is set by controls: 0 for no effect and ±100 for the full control effect; nearly all actives have a fitted effect of over 60% in size
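Here the drug-naive KB-3-1 line serves as comparator for MDR sub-line selectivity; cells received compound titrations, 72 h at 37 °C, then CellTiter-Glo readout.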
KB-V1 cytotox: KB-V1 MDR subline cytotoxicity; KB-V1 MDR cells viability, CellTiter-Glo, 72 h; Potency, µM (series often up to 46.1 µM), actives largely listed as cytotoxic; 3.4% of 400,000 active; AID 1347076; note: % is set by controls: 0 for no effect and ±100 for the full control effect; nearly all actives have a fitted effect of over 60% in size
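In this primary screen, KB-V1 cells overexpressing P-gp are incubated with library compounds (lowest to highest concentration) for 72 h at 37 degrees C before a luminescent ATP viability read.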
* = called active by the depositor; i = inactive; ? = inconclusive; / = no result shown; [ ] = remark or other dose. Calls come from the whole dose curve; as a rule, active = well fitted curve in the direction sought with a large enough effect; inconclusive = small, poorly fitted or top-dose-only effect, or another doubt; inactive = no such curve, though single readings can be large; an effect the other way counts as inactive or inconclusive. Potency is the fitted concentration of half-maximal effect.

SMILES	SW480 rerep	HT1080NT lethal	HT1080 IDH1KD tx	MCF10A rerep	KB-3-1 tox	KB-V1 cytotox
O=C(O)CCNc1nc(C(F)(F)F)nc2ccccc12	-6.5%	-1.9%	-14.8%	-7.1%	i	i
O=C(OC(C(=O)Nc1ccc(Cl)cc1C(F)(F)F)c1ccccc1)c1c(Cl)cccc1Cl (stereo not given)	2.8%	-7.5%	-16.3%	5.8µM*	?	i
Cc1ccc(NC(=O)C2CCCN2C(=O)Oc2ccccc2)cc1C (stereo not given)	-1.2%	-1.1%	-3.5%	4.9%	i	14.6µM*
CN(C)C(CNc1ncnc2sccc12)c1cccs1 (stereo not given)	8.1%	-3.3%	-2.8%	?	i	?
Cc1cc(C(=O)N/N=C/c2cc(Br)ccc2OC(=O)c2ccccc2Cl)n[nH]1	7.31µM*	?	20.6µM*	?	?	?
CC(C)(C)c1cc(NC(=O)c2ccc(OC3CCCC3)cc2)no1	-1.5%	-24.1%	?	15.3%	?	16.4µM*
COc1ccc(-n2c(=O)c3c(c4cc(OC)ccc4n3C)n(CC(=O)NCC3CCCO3)c2=O)cc1 (stereo not given)	/	/	/	/	i	i
N#Cc1cccc(NC(=O)CCNS(=O)(=O)c2ccc3c(c2)CCN3C(=O)C2CC2)c1	/	/	/	/	i	?
CC(=O)N1CCc2cc(S(=O)(=O)CCC(=O)NCCc3ccc(Cl)cc3)ccc21	?	-19.3%	-3.7%	?	?	i
CC(=O)N1N=C(c2ccc3nccnc3c2)CC1c1ccccc1 (stereo not given)	-1.1%	5.0%	0.6%	-2.8%	i	i
COc1ccc(Cl)cc1NC(=O)CN1c2ccccc2S(=O)(=O)c2ccccc21	/	/	/	/	i	i
COc1ccccc1CNC(=O)C(CCSC)NC(=O)C1CCC(C)CC1 (stereo not given)	-2.6%	-2.6%	1.4%	3.8%	i	4.11µM*
O=C(CN1C(=O)NC2(CCCCCCC2)C1=O)NC1CCCc2ccccc21 (stereo not given)	/	11.6%	15.0%	-5.2%	i	i
Cc1cccc(NC2=Nc3ccccc3N3C2=Nc2c(c(C)nn2-c2ccccc2)C3c2ccc(O)c(O)c2)c1 (stereo not given)	7.31µM*	14.6µM*	16.4µM*	?	?	?
O=C(COc1ccc(Oc2ccccc2)cc1)NCc1cn2ccccc2n1	?	2.59µM*	3.26µM*	14.6µM*	14.6µM*	?
COc1cc(-c2ccc3c(=O)c4ccccc4n(C)c3c2)cc(OC)c1OC	13µM*	?	?	?	?	?
CC(C)C(=O)N1CCCC1(C)C(=O)Nc1ccc2c(c1)OCO2 (stereo not given)	/	24.9%	0.0%	/	i	i
CC(C)(C)c1cnnn1-c1ccc(C=O)cc1	-1.1%	-4.8%[9.24 µM]	?	0.1%	i	i
O=C(O)C1=C[C@H](c2csc3ccccc23)C[C@H](OCc2ccc(CO)cc2)O1	-1.0%	-0.1%	5.4%	9.0%	i	i
c1ccc(-n2ncc3c(NC4CCCC4)ncnc32)cc1	/	/	/	/	i	i
COc1ccc(NC(C)C(=O)N/N=C/c2ccccc2OCc2cccc(Br)c2)cc1 (stereo not given)	?	-26.5%	-17.8%	?	23.1µM*	?
COc1ccc(-c2cc(C(F)(F)F)n3nc(C(=O)NCCCN4CCOCC4)cc3n2)cc1	8.2µM*	-1.1%	3.5%	?	i	i
COc1cc(NC(=S)Nc2ccccn2)c(OC)cc1Cl	0.0%	-16.5%	?	0.2%	i	i
O=C(Nc1cccc(-c2nc3ccccc3[nH]2)c1)c1cccc(NC(=O)c2ccco2)c1	14.6µM*	?	?	?	?	i
CSc1nc2ccc(NC(=O)CS(=O)(=O)c3ccccc3)cc2s1	/	13.0%	0.8%	/	i	?
SMILES	SW480 rerep	HT1080NT lethal	HT1080 IDH1KD tx	MCF10A rerep	KB-3-1 tox	KB-V1 cytotox
CCOc1ccc(OCCNC(=O)c2ccc3c(c2)nnn3CC)cc1	-7.8%	-6.3%	-6.3%	5.8%	i	23.1µM*
COc1ccc(CC(=O)NCc2ccc(-n3cccc3)cc2)cc1OC	5.17µM*	4.61µM*	1.84µM*	5.8µM*	4.11µM*	8.2µM*
O=c1cc(-c2ccccc2)c2ccc(O)c(CN3CCCCC3)c2o1	-0.7%	-8.1%	-6.7%	?	i	13µM*
CCc1sc(C(=O)Nc2ccc(OC)c(S(=O)(=O)N3CCOCC3)c2)cc1C	-18.5%	-1.4%[9.24 µM]	-11.0%	7.1%	i	i
COc1ccc(NC(=O)CSc2nnc(-c3ccccn3)n2-c2ccccc2)cc1OC	-6.8%	-6.5%	-15.6%	-3.6%	i	14.6µM*
Cn1c(C(=O)OC(C(=O)NC2CCCC2)c2cccnc2)cc2sccc21 (stereo not given)	?	1.7%	-7.9%	10.3µM*	i	?
CN(C)c1ccc(NS(=O)(=O)c2ccc(Cl)cc2)cc1	20.6µM*	-5.5%	-9.0%	1.4%	i	i
O=C(NCCCN1CCOCC1)c1cccc(S(=O)(=O)N2CCc3ccccc3C2)c1	21.6%[1.84 µM]	0.8%	-1.9%	?	i	i
Cc1[nH]c2ccccc2c1C(=O)COC(=O)c1ccccc1SCC(=O)N1CCCC1	/	/	/	/	i	i
O=C(N/N=C/c1ccccn1)c1ccc(Br)o1	-4.7%	-22.0%	-27.5%	18.9%	i	i
N#C/C(=C/c1ccc(N2CCOCC2)o1)c1ccc(Br)cc1	5.8µM*	?	?	5.8µM*	?	18.4µM*
CC1(c2ccccc2)NC(=O)N(CC(=O)Nc2ccccc2N2CCCC2)C1=O (stereo not given)	-5.2%	-7.7%	3.7%	-0.9%	i	i
Cc1cnc(NC(=O)C2CC(=O)N(c3cccc(Cl)c3)C2)s1 (stereo not given)	?	-1.8%	0.6%	?	?	20.6µM*
CCOc1ccc(NC(=O)CN(Cc2ccccc2)S(=O)(=O)c2ccc3nc(C)sc3c2)cc1	/	/	/	/	i	i
Cc1c(Nc2nc(-c3ccc(Cl)cc3)cs2)c(=O)n(-c2ccccc2)n1C	2.0%	-7.0%	-16.5%	6.0%	?	7.31µM*
Cc1ccc(C)c(N2CCN(C(=O)NCc3noc4ccccc34)CC2)c1	/	/	/	/	i	i
O=C(N1CCN(c2ccc(F)cc2)CC1)C1(c2cccs2)CCOCC1	10.8%	0.4%	-3.3%	-20.8%	i	23.1µM*
O=C(NCC1CCCO1)c1ccc(CS(=O)(=O)c2ccc(Br)cc2)o1 (stereo not given)	-2.3%	0.0%	-1.0%	-0.3%	i	i
Cn1cc(/C=N/NC(=O)c2cccc([N+](=O)[O-])c2)c2ccccc21	0.0%	?	?	9.0%	i	i
